Experimental data taken from PubChem BioAssay (NCATS).
Several values for one entry are separate records, joined by “and”; a condition that tells them apart may be missing. Equal entries are not always repeated. Records with an inconclusive call do not appear. Some compounds were tested as several samples or in several runs, with calls that do not always agree. Activity calls are given as the source filed them. Unless noted, calls come from the whole dose curve; as a rule, active = well fitted curve in the direction sought with a large enough effect; inconclusive = small, poorly fitted or top-dose-only effect, or another doubt; inactive = no such curve, though single readings can be large; an effect the other way counts as inactive or inconclusive.

Experiments:
Hek293T = experiment: Primary qHTS to identify gynecologic anti-cancer compounds using libraries of approved drugs and bioactive compounds (AID 1345084); settings: Gynecologic cancer cell panel viability, ATPlite luminescence, 48 h, control line for the selectivity index; series mostly up to 57.5 µM; note: nearly all actives have a fitted effect of over 55% in size; note: potency is the fitted concentration of half-maximal effect
Summary of the method: (§1)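 Cells, 1,000 per well, plated 16 h, then exposed 48 h at 37 C to compounds. Viability by ATPlite luminescence after 15 min at room temperature.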

OV90 = experiment: as above; settings: Gynecologic cancer cell panel viability, ATPlite luminescence, 48 h; series mostly up to 57.5 µM
Summary of the method: as §1

Tov-21-G = experiment: as above; settings: Gynecologic cancer cell panel viability, ATPlite luminescence, 48 h; series mostly up to 57.5 µM
Summary of the method: as §1

[1] = Drug repurposing screens with cells derived from glioblastoma tumor samples (AID 1345199); settings: GBM patient neurospheres viability, ATP luminescence, 48 h; note: nearly all actives have a fitted effect of over 40% in size; note: potency is the fitted concentration of half-maximal effect; for activity, negative = cell killing: % is set by controls: 0 for no effect and ±100 for the full control effect
Summary of the method: (§2)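 Four patient lines of CD133+ GBM neurospheres were screened at several concentrations; hits were retested in those lines plus three slower-growing GBM lines, using 48-hour treatment and ATP-based viability.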

astro = experiment: as above; settings: viability, ATP luminescence, 48 h; series mostly up to 45.9 µM
Summary of the method: as §2

Tov112D = experiment: Primary qHTS to identify gynecologic anti-cancer compounds using libraries of approved drugs and bioactive compounds (AID 1345084); settings: Gynecologic cancer cell panel viability, ATPlite luminescence, 48 h; series mostly up to 57.5 µM; note: nearly all actives have a fitted effect of over 55% in size; note: potency is the fitted concentration of half-maximal effect
Summary of the method: as §1

JEG-3 = experiment: as above; settings: Gynecologic cancer cell panel viability, ATPlite luminescence, 48 h; series mostly up to 57.5 µM
Summary of the method: as §1

PA-1 = experiment: as above; settings: Gynecologic cancer cell panel viability, ATPlite luminescence, 48 h; series mostly up to 57.5 µM
Summary of the method: as §1

SKOV3 = experiment: as above; settings: Gynecologic cancer cell panel viability, ATPlite luminescence, 48 h; series mostly up to 57.5 µM
Summary of the method: as §1

[2] = biological target: Nuclear receptor subfamily 1 group I member 2 (Rattus norvegicus) (UniProt Q9R1A7); experiment: qHTS assay for small molecule activators of the rat pregnane X receptor (rPXR) signaling pathway (AID 651751; call rule not given here; note: 0% is about no effect); settings: rPXR reporter cells, luciferase (One-Glo), 24 h
Sequence of Nuclear receptor subfamily 1 group I member 2 (Rattus norvegicus) (Q9R1A7 whole entry, looked up): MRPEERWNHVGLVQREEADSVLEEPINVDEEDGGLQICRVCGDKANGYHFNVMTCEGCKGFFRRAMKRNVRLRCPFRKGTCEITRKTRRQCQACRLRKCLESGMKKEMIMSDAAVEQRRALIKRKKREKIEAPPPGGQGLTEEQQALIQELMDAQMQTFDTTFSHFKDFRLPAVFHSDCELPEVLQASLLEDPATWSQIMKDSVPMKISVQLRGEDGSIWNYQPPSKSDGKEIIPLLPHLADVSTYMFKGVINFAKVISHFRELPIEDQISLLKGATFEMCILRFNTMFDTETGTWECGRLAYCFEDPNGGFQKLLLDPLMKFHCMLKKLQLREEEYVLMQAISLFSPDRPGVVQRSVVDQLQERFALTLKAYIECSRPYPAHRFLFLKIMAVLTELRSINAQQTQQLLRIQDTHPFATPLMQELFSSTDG

[3] = qHTS assay for small molecule activators of the human pregnane X receptor (PXR) signaling pathway (AID 720659; call rule not given here; note: 0% is about no effect)
[4] = at 46.1 µM (top of the series), tumour line C
[5] = at 45.9 µM (top of the series), tumour line B
[6] = at 45.9 µM (top of the series), tumour line D
[7] = at 91.6 µM (top of the series), tumour line B
[8] = at 91.6 µM (top of the series), tumour line D
[9] = at 99.2 µM (top of the series), tumour line C

Nc1c2ccccc2nc2ccccc12
active: Potency (Hek293T) 8.91 µM | Potency (OV90) 28.2 µM | Potency (Tov-21-G) 14.1 µM | Potency ([1]; tumour line A) 25.1 µM | Potency ([1]; tumour line B) 12.6 µM | Potency ([1]; tumour line D) 10 µM | Potency (astro) 10 µM
inactive: activity, negative = cell killing [1, 4] -4.16%

CC[N+]1(CC)CCC(=C(c2ccccc2)c2ccccc2)C1C (stereo unspecified)
inactive: Potency (Hek293T) | Potency (OV90) | Potency (Tov-21-G) | Potency (Tov112D) | Potency (astro)

OCCOCCN1CCN(C(c2ccccc2)c2ccc(Cl)cc2)CC1 (stereo unspecified)
inactive: Potency (Hek293T) | Potency (JEG-3) | Potency (PA-1) | Potency (SKOV3) | Potency (Tov-21-G) | Potency (Tov112D) | Potency (astro) | max response [2] -2.98%

Nc1nc2ccccc2n1Cc1ccc(F)cc1
inactive: Potency (JEG-3) | Potency (OV90) | Potency (PA-1) | Potency (SKOV3) | Potency (Tov-21-G) | Potency (Tov112D)

COc1ccc(-n2nc(CCC(=O)N(C)O)cc2-c2ccc(Cl)cc2)cc1
active: Potency (SKOV3) 31.6 µM
inactive: Potency (Hek293T) | Potency (Tov112D)

CNC[C@H](O)[C@@H](O)[C@H](O)[C@H](O)CO
inactive: Potency (JEG-3) | Potency (OV90) | Potency (PA-1) | Potency (SKOV3) | Potency (Tov-21-G) | Potency (Tov112D)

Oc1ccc(CCNCCCCCCNCCc2ccccc2)cc1O
inactive: Potency (Hek293T) | Potency (JEG-3) | activity, negative = cell killing [1, 5] -20.6% | Potency (astro)
active: Potency ([1]; tumour line A) 17.8 µM

CC(C)(C)C1CCC(CC2=C(O)c3ccccc3C(=O)C2=O)CC1 (stereo unspecified)
inactive: Potency (Hek293T) | Potency (JEG-3) | Potency (PA-1) | Potency (Tov-21-G) | Potency (Tov112D)

CC[N+](CC)(CC)CCOC(=O)C(C1CCCC1)C1CCCC1
inactive: Potency (Hek293T) | Potency (JEG-3) | Potency (SKOV3) | Potency (Tov-21-G) | Potency (Tov112D) | Potency (astro)

Cn1cc(S(C)=O)c(=O)c2ccc(F)cc21 (stereo unspecified)
inactive: Potency (Hek293T) | Potency (JEG-3) | Potency (PA-1) | Potency (SKOV3) | Potency (Tov-21-G) | Potency (Tov112D) | activity, negative = cell killing [1, 5] -9.03% | activity, negative = cell killing [1, 6] -4.06% | activity, negative = cell killing [1, 4] -1.4% | Potency (astro)

CN1C(=O)c2ccccc2C1=O
inactive: Potency (Hek293T) | Potency (OV90) | Potency (PA-1) | Potency (Tov-21-G) | Potency (Tov112D) | activity, negative = cell killing ([1]; at 91.6 µM (top of the series), tumour line A) -18.9% | activity, negative = cell killing [1, 7] -9.87% | activity, negative = cell killing [1, 8] -20.8% | activity, negative = cell killing [1, 9] 6.36% | Potency (astro) | max response [2] 0.847% | outcome [3]

CCOC(=O)N1CCC(Nc2ccc(Cl)cc2N)CC1
inactive: Potency (Hek293T) | Potency (JEG-3) | Potency (SKOV3) | Potency (Tov-21-G) | Potency (Tov112D)

Nc1ccc2cc3ccc(N)cc3nc2c1
inactive: activity, negative = cell killing [1, 4] -19.3%
active: Potency (Hek293T) 6.31 µM | Potency (OV90) 28.2 µM | Potency (PA-1) 7.94 µM | Potency (Tov112D) 28.2 µM | Potency ([1]; tumour line A) 22.4 µM | Potency ([1]; tumour line B) 14.1 µM | Potency ([1]; tumour line D) 7.94 µM | Potency (astro) 10 µM

N#C/C(=C1/SC[C@@H](c2ccc(Cl)cc2Cl)S1)n1ccnc1
inactive: Potency (Hek293T) | Potency (JEG-3) | Potency (PA-1) | Potency (SKOV3) | Potency (Tov-21-G) | Potency (Tov112D) | activity, negative = cell killing [1, 5] -20.5% and -14.1% | Potency (astro)
active: Potency ([1]; tumour line A) 11.2 µM and 20 µM | Potency ([1]; tumour line D) 11.2 µM

CC(C)C(C)(C)C(C)(C)C(C)(C)S
active: Potency ([1]; tumour line A) 28.2 µM
inactive: Potency (Hek293T) | Potency (OV90) | Potency (Tov-21-G) | Potency (Tov112D) | activity, negative = cell killing [1, 7] -9.39% | activity, negative = cell killing [1, 8] -2.43% | activity, negative = cell killing [1, 9] -11.4% | Potency (astro) | max response [2] -1.2% and -1.45% | outcome [3]

COC(=O)[C@H]1[C@H]2C[C@@H]3c4[nH]c5cc(OC)ccc5c4CCN3C[C@H]2C[C@@H](OC(=O)/C=C/c2ccc(O)c(OC)c2)[C@@H]1OC
inactive: Potency (Hek293T) | Potency (PA-1) | Potency (Tov112D)
active: Potency (OV90) 31.6 µM | Potency (SKOV3) 35.5 µM

CCCCCCCCCCCCCCCC[n+]1ccccc1
inactive: outcome [3]
active: Potency (Hek293T) 8.91 µM | Potency (OV90) 31.6 µM | Potency (Tov-21-G) 31.6 µM | Potency (astro) 3.16 µM

O=C1CCCc2c(O)cccc21
inactive: Potency (Hek293T) | Potency (JEG-3) | Potency (PA-1) | Potency (Tov-21-G) | Potency (Tov112D)

Cc1cc2nc3ccc(=[N+](C)C)cc-3sc2cc1N
active: Potency (Hek293T) 14.1 µM | Potency (OV90) 22.4 µM | Potency (PA-1) 3.55 µM | Potency (SKOV3) 35.5 µM | Potency (Tov-21-G) 28.2 µM | Potency (Tov112D) 12.6 µM

Nc1cccc2c(N)cccc12
inactive: Potency (Hek293T) | activity, negative = cell killing [1, 9] -15.4% | Potency (astro) | max response [2] -7.42% and 6.55%
active: Potency (OV90) 20 µM | Potency ([1]; tumour line A) 15.8 µM

CN1[C@@H]2CC[C@H]1CC(NC(=O)n1c(=O)[nH]c3ccccc31)C2 (stereo partly specified)
active: Potency ([1]; tumour line A) 28.2 µM
inactive: Potency (Hek293T) | Potency (JEG-3) | Potency (PA-1) | Potency (SKOV3) | Potency (Tov-21-G) | Potency (Tov112D) | activity, negative = cell killing [1, 5] 3.71% | activity, negative = cell killing [1, 6] -10.2% | activity, negative = cell killing [1, 4] 9.49% | Potency (astro)

OC(CCCN1CCCCC1)(c1ccccc1)c1ccccc1
inactive: Potency (Hek293T) | Potency (JEG-3) | Potency (PA-1) | Potency (SKOV3) | Potency (Tov-21-G) | Potency (Tov112D) | Potency (astro)

CN(C)CCCOC1(Cc2ccccc2)CCCCCC1
inactive: Potency (Hek293T) | Potency (JEG-3) | Potency (PA-1) | Potency (Tov-21-G) | Potency (Tov112D)

O=C1NC(=O)/C(=C/c2ccc3c(c2)OC(F)(F)O3)S1
inactive: Potency (Hek293T) | Potency (SKOV3) | Potency (Tov-21-G) | Potency (Tov112D)

CN1CCC(N(Cc2cccs2)c2ccccc2)CC1
active: Potency ([1]; tumour line A) 10 µM
inactive: Potency (Hek293T) | Potency (JEG-3) | Potency (PA-1) | Potency (SKOV3) | Potency (Tov-21-G) | Potency (Tov112D) | activity, negative = cell killing [1, 5] -22.4% | Potency (astro)

CCCCCCCCCCCC[N+](C)(C)Cc1ccccc1
inactive: max response [2] 0.668% | outcome [3]
active: Potency (Hek293T) 15.8 µM | Potency (OV90) 14.1 µM | Potency (PA-1) 8.91 µM | Potency (SKOV3) 3.16 µM | Potency (Tov-21-G) 7.94 µM | Potency (Tov112D) 25.1 µM | Potency (astro) 11.2 µM
